Consider 40 compounds from the supplement of paper PMC7156485.
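Also: TDF is a line of transformed human dermal fibroblasts of mesenchymal origin.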

For the experiment, the system named is TDF. Briefly: H1.0 immunofluorescence intensity relative to DMSO (% of DMSO); higher = stronger H1.0 induction, active = 120 or more. The following applies: concentration: 10 µM; 24 h. The method, boiled down:
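HCC1569 and TDF cells (800 per well, 384-well plates, RPMI with 10% FBS) were treated with compounds at 10 µM for 24 h at 37 °C, in triplicate. Cells were fixed in 3.7% formaldehyde and stained with a rabbit anti-H1.0 antibody, an AlexaFluor 647 secondary and DAPI; six fields per well were imaged at ×10. H1.0 nuclear intensity or cell number is expressed as percent of the plate DMSO control, taking the median of replicates. HCC1569 values were smoothed for positional effects.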
In the case of `COc1ccc(-n2[nH]c3c(cnc4ccccc43)c2=O)cc1` [2-(4-methoxyphenyl)-1H-pyrazolo[4,3-c]quinolin-3(2H)-one], the H1.0 immunofluorescence intensity is 98.5 (inactive).
In the case of `CC(NC(=O)CCc1nc(=O)c2ccccc2[nH]1)c1ccccc1` (stereo not given), the H1.0 immunofluorescence intensity is 93.7 (inactive).
Take `CC(=O)NC1C(N=C(N)N)C=C(C(=O)O)OC1C(O)C(O)CO` (stereo not given): the H1.0 immunofluorescence intensity was 99.2 (inactive).
With `O=C(O)Cc1c[nH]c2ccc(O)cc12` [5-Hydroxyindolacetic acid] the figure was 99.9 (inactive).
Turning to `NCCCC(=O)O`, the H1.0 immunofluorescence intensity is 108 (inactive).
With `COc1ncnc(NS(=O)(=O)c2ccc(N)cc2)c1OC` [Sulfadoxine] the figure was 91.9 (inactive); with `CC(=O)OC1(C(C)=O)CCC2C3CC(C)C4=CC(=O)CCC4(C)C3CCC21C` (stereo not given) [Medroxyprogesterone 17-Acetate], 102 (inactive).
Turning to `CC(=O)Oc1ccc(C(c2ccc(OC(C)=O)cc2)c2ccccn2)cc1` [Bisacodyl], the H1.0 immunofluorescence intensity is 86.4 (inactive).
Turning to `NS(=O)(=O)c1cc2c(cc1Cl)NC=NS2(=O)=O` [Chlorothiazide], the H1.0 immunofluorescence intensity is 95.5 (inactive).
For the compound `CC(C=CC1(O)C(C)=CC(=O)CC1(C)C)=CC(=O)O` (racemic), the H1.0 immunofluorescence intensity is 99.5 (inactive).
Regarding `CC(C)CC(NC(=O)C(Cc1ccccc1)NC(=O)c1cnccn1)B(O)O` (stereo not given) [Bortezomib], the H1.0 immunofluorescence intensity was 144 (active).
In the case of `CC1OC(OCC2OC(Oc3cc(O)c4c(c3)OC(c3ccc(O)c(O)c3)CC4=O)C(O)C(O)C2O)C(O)C(O)C1O` (stereo not given) [Eriocitrin], the H1.0 immunofluorescence intensity was 89 (inactive).
In the case of `CC(C)NCC(O)c1ccc2ccccc2c1.Cl` (stereo not given) [Pronethalol.HCl], the H1.0 immunofluorescence intensity is 86.6 (inactive).
For `C[C@@H](c1nc(-c2ccc(C#N)cc2)cs1)[C@](O)(Cn1cncn1)c1ccc(F)cc1F`, the H1.0 immunofluorescence intensity is 111 (inactive).
For `CCN(c1nc(N)c(C(=O)N=C(N)N)nc1Cl)C(C)C` [5-(N-Ethyl-N-isopropyl)amiloride], the H1.0 immunofluorescence intensity is 97.2 (inactive).
With `Cn1cnc2c(F)c(Nc3ccc(Br)cc3Cl)c(C(=O)NOCCO)cc21`, the H1.0 immunofluorescence intensity was 93.3 (inactive).
On to `CN(C)CCC=C1c2ccccc2CCc2ccccc21.Cl` [Amitriptyline.HCl], for which the H1.0 immunofluorescence intensity is 99.6 (inactive).
Consider `C=C1CCC2OC2(C)CCC2C1CC2(C)C` (stereo not given) [Caryophylline], for which the H1.0 immunofluorescence intensity was 105 (inactive).
Take `CCOC(=O)[C@H](CCc1ccccc1)N[C@@H](C)C(=O)N1CCC[C@H]1C(=O)O.O=C(O)C=CC(=O)O`: the H1.0 immunofluorescence intensity is 91 (inactive).
For the compound `CCOc1ccc(C(Nc2ccccn2)c2ccc3ccc(C)nc3c2O)cc1C` (stereo not given), the H1.0 immunofluorescence intensity is 94.8 (inactive).
On to `COc1ccc2c(c1OC)C(=O)OC2C1c2c(cc3c(c2OC)OCO3)CCN1C.Cl` (stereo not given) [Noscapine hydrchloride], for which the H1.0 immunofluorescence intensity was 97.1 (inactive).
Take `CC(=O)NCCOC(=O)[C@H](Oc1cccc(C(F)(F)F)c1)c1ccc(Cl)cc1`: the H1.0 immunofluorescence intensity was 95.3 (inactive).
As for `Cn1cc(C=C2C(=O)Nc3ccc(S(N)(=O)=O)cc32)c2ccccc21` [Syk Inhibitor], the figure is 82.7 (inactive); as for `CC(=O)OC1CC2(C)C(CC(O)C3C4(C)CCC(O)C(C)C4CCC32C)C1=C(CCC=C(C)C)C(=O)[O-].[Na+]` (stereo not given) [Fusidic acid sodium], 89.5 (inactive).
For `COc1cc(OC)cc(C(CNc2ncnc3c2ncn3C2OC(CO)C(O)C2O)c2ccccc2C)c1` (stereo not given), the H1.0 immunofluorescence intensity is 94.5 (inactive).
For the compound `Oc1cc2c(c(Cl)c1O)CCNCC2c1ccccc1` (stereo not given), the H1.0 immunofluorescence intensity is 85.5 (inactive).
For `O=[N+]([O-])c1ccc(Nc2nc(N3CCOCC3)nc(N3CCOCC3)n2)cc1`, the H1.0 immunofluorescence intensity was 95.8 (inactive).
On to `CCOC(=O)C1=C(COCCN)NC(C)=C(C(=O)OC)C1c1ccccc1Cl` (stereo not given) [Amlodipine], for which the H1.0 immunofluorescence intensity is 93.5 (inactive).
As for `C=C1C(=O)OC2C1CCC(C)=CCCC1(C)OC21` (stereo not given) [Parthenolide], the figure is 119 (inactive); as for `O=C(Nc1cccc(C(F)(F)F)c1)Nc1cc(S(=O)(=O)NC2CC2)ccc1-c1ccsc1`, 94.6 (inactive).
Regarding `Cl.c1ccc(-n2c(C3=NCCN3)cc3ccccc32)cc1`, the H1.0 immunofluorescence intensity is 105 (inactive).
For `O=c1c2ccccc2[nH]c(=S)n1CCN1CCC(=C(c2ccc(F)cc2)c2ccc(F)cc2)CC1` [Diacylglycerol Kinase Inhibitor II], the H1.0 immunofluorescence intensity is 93.9 (inactive).
Turning to `COc1cc2nccc(Oc3ccc(NC(=O)NC4CC4)c(Cl)c3)c2cc1C(N)=O`, the H1.0 immunofluorescence intensity is 89.2 (inactive).
Take `CC(C=CC1=C(C)CCCC1(C)C)=CC=CC(C)=CC(=O)Nc1ccc(O)cc1` [Retinoic acid p-hydroxyanilide]: the H1.0 immunofluorescence intensity is 100 (inactive).
Take `O=c1c(-c2ccc(O)cc2)coc2cc(O)cc(O)c12` [Genistein]: the H1.0 immunofluorescence intensity is 92.8 (inactive).
Consider `O=C(O)CN(CCOCCOCCN(CC(=O)O)CC(=O)O)CC(=O)O`, for which the H1.0 immunofluorescence intensity is 90.3 (inactive).
Take `CCCc1cc(C(N)=S)ccn1` [Prothionamide]: the H1.0 immunofluorescence intensity is 99.4 (inactive).
In the case of `COC(=O)C1C(O)CCC2CN3CCc4c([nH]c5ccccc45)C3CC21` (stereo not given) [Corynanthine], the H1.0 immunofluorescence intensity is 102 (inactive).
`COc1cc(C2c3cc4c(cc3C(OC3OC5COC(C)OC5C(O)C3O)C3COC(=O)C23)OCO4)cc(OC)c1O` (stereo not given) [Etoposide]: the H1.0 immunofluorescence intensity was 125 (active).
With `CON=C(C(=O)NC1C(=O)N2C(C(=O)O)=C(COC(C)=O)CSC12)c1csc(N)n1` (stereo not given) [Cefotaxime Acid] the figure was 96.3 (inactive).
